Measurements reported in PubChem BioAssay (NCI).
About 83,000 compounds went through this panel and 20% of them were active in at least one assay; those are over-represented in the sample as a whole.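 Cells were grown in 96-well plates and exposed to the test compound at a single concentration for 48 hours; results are reported as percent growth, with values below 10 considered active.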

How the values were obtained:
Assay in all cases: NCI-60 one-dose screen, 48 h (100 = growth as untreated, 0 = no growth, -100 = all killed)
Details in all cases: 10 µM unless noted
DU-145 prostate = system: DU-145 prostate
K-562 leukemia = system: K-562 leukemia
MALME-3M melanoma = system: MALME-3M melanoma
MDA-MB-231 breast = system: MDA-MB-231 breast
RXF 393 renal = system: RXF 393 renal
SF-268 CNS = system: SF-268 CNS
SF-295 CNS = system: SF-295 CNS
SF-539 CNS = system: SF-539 CNS
UACC-257 melanoma = system: UACC-257 melanoma
HCT-15 colon = system: HCT-15 colon
HT29 colon = system: HT29 colon
SNB-75 CNS = system: SNB-75 CNS
SNB-19 CNS = system: SNB-19 CNS
U251 CNS = system: U251 CNS
SK-MEL-5 melanoma = system: SK-MEL-5 melanoma
UACC-62 melanoma = system: UACC-62 melanoma
LOX IMVI melanoma = system: LOX IMVI melanoma
SK-MEL-28 melanoma = system: SK-MEL-28 melanoma
PC-3 prostate = system: PC-3 prostate

Measured: growth

Cc1ccc(C)n1-c1ccccc1-n1c(C)ccc1C
inactive: DU-145 prostate 111% | K-562 leukemia 101% | MALME-3M melanoma 120% | MDA-MB-231 breast 90.8% | RXF 393 renal 109% | SF-268 CNS 98.6% | SF-295 CNS 92.9% | SF-539 CNS 104% | UACC-257 melanoma 103% | HCT-15 colon 115% | HT29 colon 103% | SNB-75 CNS 87.2% | SNB-19 CNS 108% | U251 CNS 102% | SK-MEL-5 melanoma 104% | UACC-62 melanoma 87.5% | LOX IMVI melanoma 90.9% | SK-MEL-28 melanoma 93.6%

COc1ccc(\C=N/N=C(N)/C(N)=N\N=C/c2ccc(OC)cc2)cc1
inactive: DU-145 prostate 113% | K-562 leukemia 99.9% | MALME-3M melanoma 106% | MDA-MB-231 breast 107% | RXF 393 renal 96.9% | SF-268 CNS 100% | SF-295 CNS 97.3% | SF-539 CNS 92.7% | UACC-257 melanoma 121% | HCT-15 colon 104% | HT29 colon 102% | SNB-75 CNS 86.8% | SNB-19 CNS 112% | U251 CNS 107% | PC-3 prostate 101% | SK-MEL-5 melanoma 105% | UACC-62 melanoma 104% | LOX IMVI melanoma 99.1% | SK-MEL-28 melanoma 125%

COc1ccc(/C=C/C(=O)c2ccc(Nc3ccnc4cc(Cl)ccc34)cc2)cc1
inactive: DU-145 prostate 103% | K-562 leukemia 45% | MALME-3M melanoma 142% | MDA-MB-231 breast 80.7% | RXF 393 renal 13.5% | SF-268 CNS 100% | SF-295 CNS 77.4% | SF-539 CNS 86.8% | UACC-257 melanoma 102% | HCT-15 colon 77.7% | HT29 colon 45% | SNB-75 CNS 102% | U251 CNS 84.9% | PC-3 prostate 75% | SK-MEL-5 melanoma 67.8% | UACC-62 melanoma 92.3% | LOX IMVI melanoma 89.8% | SK-MEL-28 melanoma 118%

CNC(=O)c1ccccc1Oc1nc(Nc2cc(OC)c(OC)c(OC)c2)ncc1Br
inactive: DU-145 prostate 58.1% | K-562 leukemia 77.2% | MALME-3M melanoma 82.3% | MDA-MB-231 breast 75.4% | RXF 393 renal 40.3% | SF-268 CNS 59.3% | SF-295 CNS 53% | SF-539 CNS 71.1% | UACC-257 melanoma 77% | HCT-15 colon 59.9% | HT29 colon 45.1% | SNB-75 CNS 53.1% | SNB-19 CNS 94.9% | U251 CNS 57.6% | PC-3 prostate 61.4% | SK-MEL-5 melanoma 80% | UACC-62 melanoma 50.7% | LOX IMVI melanoma 21.8% | SK-MEL-28 melanoma 80.5%

O=C(OC(CO)C(=O)NC12CC3CC(CC(C3)C1)C2)c1ccc(Cl)cc1 (stereo unspecified)
inactive: DU-145 prostate 103% | K-562 leukemia 95.5% | MALME-3M melanoma 104% | MDA-MB-231 breast 105% | RXF 393 renal 103% | SF-268 CNS 104% | SF-295 CNS 100% | SF-539 CNS 96% | UACC-257 melanoma 100% | HCT-15 colon 99.4% | HT29 colon 100% | SNB-75 CNS 102% | SNB-19 CNS 98.8% | U251 CNS 96.7% | PC-3 prostate 98.6% | SK-MEL-5 melanoma 98.3% | UACC-62 melanoma 96.6% | LOX IMVI melanoma 101% | SK-MEL-28 melanoma 108%

Clc1ccc2c(NC3CCC(N4CCOCC4)CC3)ccnc2c1 (stereo unspecified)
inactive: DU-145 prostate 90.9% | K-562 leukemia 48.6% | MALME-3M melanoma 89.3% | MDA-MB-231 breast 81.7% | RXF 393 renal 90.3% | SF-268 CNS 108% | SF-295 CNS 47.1% | SF-539 CNS 91.4% | UACC-257 melanoma 56.6% | HCT-15 colon 93.5% | HT29 colon 84.7% | SNB-75 CNS 82.7% | SNB-19 CNS 79.3% | U251 CNS 81.1% | PC-3 prostate 62.3% | SK-MEL-5 melanoma 53.4% | UACC-62 melanoma 77.4% | LOX IMVI melanoma 68.6% | SK-MEL-28 melanoma 97.3%

COc1cc2ncnc(Nc3ccc(S(=O)(=O)Nc4cc(C)on4)cc3)c2cc1OCCCN1CCN(c2ccc(F)cc2)CC1
inactive: DU-145 prostate 112% | K-562 leukemia 89.8% | MALME-3M melanoma 99.3% | MDA-MB-231 breast 89.6% | RXF 393 renal 105% | SF-268 CNS 97.9% | SF-295 CNS 102% | SF-539 CNS 96.4% | UACC-257 melanoma 106% | HCT-15 colon 110% | HT29 colon 112% | SNB-75 CNS 85.4% | SNB-19 CNS 97.3% | U251 CNS 93.6% | PC-3 prostate 101% | SK-MEL-5 melanoma 103% | UACC-62 melanoma 91% | LOX IMVI melanoma 89.8% | SK-MEL-28 melanoma 107%
